Screens deposited in PubChem BioAssay by National Center for Advancing Translational Sciences (NCATS).
BAZ2B block: BAZ2B (human) inhibition. Q9UIF8. AlphaScreen BAZ2B-H3K14Ac peptide displacement. Potency, µM (doses to about 114 µM), for inactives: at the top dose activity change, negative = inhibition, most hits filed as inhibitors. actives 4.4% (n = 360,000); note: potency is the fitted concentration of half-maximal effect; % is set by controls: 0 for no effect and ±100 for the full control effect; nearly all actives have a fitted effect of over 60% in size
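Multi-concentration screen (max 110 uM) measuring displacement of acetylated histone H3 peptide from BAZ2B by AlphaScreen, using 50 nM protein, 50 nM peptide and 10 ug/mL streptavidin donor plus Ni-chelate acceptor beads.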
G9a inh: G9a (human) methyltransferase inhibition; Q96KQ7; G9a H3K9 monomethylation, AlphaScreen, 2 h; Potency, µM (titrated, usually from 102 µM), inactives show at the highest dose activity, negative = inhibition, most hits filed as inhibitors; actives 8.8% (n = 350,000); AID 504332; note: potency is the fitted concentration of half-maximal effect; % is set by controls: 0 for no effect and ±100 for the full control effect; nearly all actives have a fitted effect of over 75% in size
Target sequence (Q96KQ7 913-1193 limits assumed): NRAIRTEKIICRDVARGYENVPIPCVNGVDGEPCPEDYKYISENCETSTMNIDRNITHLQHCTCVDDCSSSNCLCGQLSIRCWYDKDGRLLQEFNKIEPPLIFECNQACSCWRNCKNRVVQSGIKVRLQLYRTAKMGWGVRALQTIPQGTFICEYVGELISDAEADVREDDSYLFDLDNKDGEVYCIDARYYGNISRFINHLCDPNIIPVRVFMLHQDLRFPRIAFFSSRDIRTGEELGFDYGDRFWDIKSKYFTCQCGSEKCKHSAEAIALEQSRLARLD
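Methyltransferase reactions run at room temperature for 2 h (20 nM enzyme, 500 nM biotin-H3K9 peptide, 20 uM SAM) after a 15 min compound preincubation; product detected by AlphaScreen beads and anti-H3K9me1 antibody.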
JMJD2A Tudor inh: inhibitors of human JMJD2A Tudor domain. O75164. AlphaScreen JMJD2A-Tudor / H3K4me3 peptide binding. Potency, µM (top dose mostly 114 µM), for the others: top-dose activity change, negative = inhibition, usual class: inhibitors. actives 4.4% (n = 390,000); note: potency is the fitted concentration of half-maximal effect; % is set by controls: 0 for no effect and ±100 for the full control effect; nearly all actives have a fitted effect of over 50% in size
PI5P4Ka inh: inhibitors of human PI5P4K alpha; actives 1.2% (n = 330,000); max response, %; AID 652105; PI5P4Kalpha enzyme, ADP-Glo luminescence, 60 min; active compounds read low; P48426; active = max response of -50% or lower; inconclusive = between -30% and -50%; inactive = -30% or higher; note: value at the top dose of about 77 µM; % is set by controls: 0 for no effect and ±100 for the full control effect
Target sequence (P48426 whole entry, looked up): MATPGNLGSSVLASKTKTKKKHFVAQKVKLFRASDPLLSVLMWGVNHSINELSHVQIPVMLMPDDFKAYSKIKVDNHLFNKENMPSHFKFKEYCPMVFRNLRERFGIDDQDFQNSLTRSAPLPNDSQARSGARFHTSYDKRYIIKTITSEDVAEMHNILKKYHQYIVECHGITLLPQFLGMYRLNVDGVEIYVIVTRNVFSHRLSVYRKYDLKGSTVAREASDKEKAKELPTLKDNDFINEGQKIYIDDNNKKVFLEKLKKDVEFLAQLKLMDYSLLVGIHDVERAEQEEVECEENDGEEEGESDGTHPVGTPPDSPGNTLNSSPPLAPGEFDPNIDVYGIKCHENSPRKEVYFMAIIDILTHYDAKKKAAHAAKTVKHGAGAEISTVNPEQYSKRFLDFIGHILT
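Enzyme plus substrate dispensed, test compounds pinned in, then ATP (5 microM final) added. After 60 min at RT, ADP-Glo reagent 1 for 45 min and reagent 2 for 30 min preceded luminescence imaging.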
HP1b chromo inh: HP1-beta chromodomain-methylated histone interaction inhibition; Potency, µM (top dose mostly 114 µM), inactives show at the top dose activity change, negative = inhibition, hits mostly inhibitors; AID 540317; AlphaScreen HP1-beta / biotin-H3K9me3 peptide binding; actives 0.56% (n = 390,000); note: potency is the fitted concentration of half-maximal effect; nearly all actives have a fitted effect of over 70% in size
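Compound inhibition of the preformed complex between 50 nM HP1-beta and 50 nM biotinylated H3K9me3 peptide was read by AlphaScreen. Buffer was PBS pH 7.4 with 0.01% Tween-20. Incubations ran 30 min at room temperature, with 10 ug/mL donor/acceptor beads.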
L3MBTL1 block: blocks human L3MBTL1 | Q9Y468 | AlphaScreen L3MBTL1–H3K9me1 peptide binding | Potency, µM (highest dose often 57.1 µM), without a hit: at the highest dose activity, negative = inhibition, hits mostly inhibitors | actives 0.66% (n = 230,000) | AID 485360; note: potency is the fitted concentration of half-maximal effect; % is set by controls: 0 for no effect and ±100 for the full control effect; nearly all actives have a fitted effect of over 60% in size
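AlphaScreen assay: L3MBTL1 (50 nM final) was preincubated 30 min at room temperature with biotinylated H3(1-15)K9me1 peptide (75 nM final), then 30 min with library compounds; streptavidin donor and nickel chelate acceptor beads (10 ug/mL final) added, 30 min dark.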
The depositor's hits bear a star; [ ] = remark or other dose. A selection: hits, their analogues and other compounds. The true share with any hit is near 11%. Unless noted, calls come from the whole dose curve; as a rule, active = well fitted inhibition curve with a large enough effect; inconclusive = small, poorly fitted or top-dose-only effect; inactive = no such curve, though single readings can be large or run the other way.

Cc1cc(C)n(CCC(=O)Nc2ccc(Cl)cc2)n1 was read as BAZ2B block -38%, G9a inh 8%[59 µM], JMJD2A Tudor inh inconclusive and HP1b chromo inh -17%.
`COc1ccccc1S(=O)Cc1ccc(C(=O)NCCc2ccc(Cl)cc2)o1` (stereo not given) gave BAZ2B block 1%, G9a inh 40µM*, JMJD2A Tudor inh -8%, PI5P4Ka inh 3 and HP1b chromo inh 72%.
`O=C(O)c1ccc(OCCn2ccnc2)cc1` gave BAZ2B block 79µM*, G9a inh inconclusive, JMJD2A Tudor inh inconclusive, PI5P4Ka inh -7, HP1b chromo inh 17% and L3MBTL1 block 7%.
COc1cccc(CNCCSc2nnnn2C)c1 was read as BAZ2B block 1%, G9a inh 56µM*, JMJD2A Tudor inh -4%, HP1b chromo inh 55% and L3MBTL1 block 54%.
`COc1ccc(NC(=O)c2c(NC(=O)c3cccc(C)c3)sc3c2CCC3)cc1` gave BAZ2B block 3%, G9a inh -18%[59 µM], JMJD2A Tudor inh 12% and HP1b chromo inh 54%.
CCn1c(O)c(C=C2N=c3ccccc3=N2)sc1=S was read as BAZ2B block 0%, G9a inh inconclusive, JMJD2A Tudor inh -4%, PI5P4Ka inh 3 and HP1b chromo inh 47%.
`CCc1ccc(C2Sc3ccccc3NC3=C2C(=O)c2ccccc23)cc1` (stereo not given) gave G9a inh 10µM*, JMJD2A Tudor inh 25µM* and HP1b chromo inh inconclusive.
CC(CCN1CCOCC1)c1ccccc1 (stereo not given) was read as BAZ2B block inconclusive, G9a inh 11µM*, JMJD2A Tudor inh 22µM*, PI5P4Ka inh -1, HP1b chromo inh inconclusive and L3MBTL1 block 7%.
Screening O=C(c1cnccn1)N1CCC2(CC1)CN(c1ncccn1)C2 returned G9a inh 1%[12.7 µM].
`O=C1/C(=C2\C(=O)N(Cc3ccc(F)cc3)c3ccccc32)SC(=S)N1CCS(=O)(=O)O` gave BAZ2B block 14µM*, G9a inh inconclusive, JMJD2A Tudor inh 10µM*, PI5P4Ka inh -29 and HP1b chromo inh inconclusive.
Screening COc1ccc(/C=C/C(=O)NC(=S)NN2CCCCC2c2cccnc2)cc1OC (stereo not given) returned BAZ2B block -38%, G9a inh 32µM*, JMJD2A Tudor inh -9%, PI5P4Ka inh -22, HP1b chromo inh 6% and L3MBTL1 block -13%.
Screening CC(=Nc1cccc(C)c1)c1sc2ccccc2c1O returned BAZ2B block -9%, G9a inh -22%, JMJD2A Tudor inh inconclusive, HP1b chromo inh 27% and L3MBTL1 block 36%.
Screening CCN(CC)CCCNC(=O)CSc1nc2nc(C)c(Cc3ccccc3C)c(C)n2n1 returned BAZ2B block 0%, G9a inh 1%[59 µM], JMJD2A Tudor inh -3% and HP1b chromo inh 40%.
Screening COc1cccc(CN2CCNC(=O)C2CC(=O)N2CCCCO2)c1OC (stereo not given) returned BAZ2B block 0%, G9a inh 71µM*, JMJD2A Tudor inh 1%, PI5P4Ka inh -2, HP1b chromo inh 52% and L3MBTL1 block -26%.
For COc1ccc(NC(=O)C(c2ccc(OC)cc2)N(Cc2ccco2)C(=O)CC2NC(=O)NC2=O)cc1 (stereo not given) the results were BAZ2B block inconclusive, G9a inh 14%[59 µM], JMJD2A Tudor inh -12%, PI5P4Ka inh 0 and HP1b chromo inh 10%.
For Cc1ccc(S(=O)(=O)NNC(=O)c2snnc2C)cc1 the results were BAZ2B block 2%, G9a inh 10µM*, JMJD2A Tudor inh 79µM*, PI5P4Ka inh 1 and HP1b chromo inh 9%.
Screening CSc1nc(NCC(C)C)c2c3c(sc2n1)CN(C)CC3 returned BAZ2B block 1%, G9a inh -39%[59 µM], JMJD2A Tudor inh -20%, HP1b chromo inh 49% and L3MBTL1 block -3%.
`CC(C)CSc1nnc(-c2ccccc2)c(-c2ccccc2)n1` gave BAZ2B block 30%, G9a inh 7%[59 µM], JMJD2A Tudor inh 32% and HP1b chromo inh 54%.
Screening COc1ccc(C(=O)c2oc3ccccc3c2NC(=O)COc2ccccc2)cc1 returned BAZ2B block 9%, G9a inh 10%[59 µM], JMJD2A Tudor inh -12% and HP1b chromo inh 46%.
Cc1cc(=O)oc2cc(NC(=O)c3cc([N+](=O)[O-])ccc3N3CCOCC3)ccc12 was read as BAZ2B block -11%, G9a inh 40µM*, JMJD2A Tudor inh -23%, PI5P4Ka inh -12 and HP1b chromo inh 9%.
CCn1c(C)c(C)c2cc(C(=O)NCCCN3CCN(C)CC3)ccc21 was read as BAZ2B block inconclusive, G9a inh inconclusive, JMJD2A Tudor inh -28%, PI5P4Ka inh 5 and HP1b chromo inh -6%.
C=C1c2cccc(C(F)(F)F)c2O[C@H](C(=O)OCC)[C@@H]1CCCCCC was read as G9a inh 91%.
Screening Cc1ccc(SCc2cc(=O)n3ccsc3n2)c(C)c1 returned BAZ2B block -32%, G9a inh 29%[59 µM] and L3MBTL1 block -12%.
Cc1ccc(Nc2nc(CSc3n[nH]c(N)n3)cs2)cc1 was read as BAZ2B block -33%, G9a inh inconclusive, JMJD2A Tudor inh inconclusive, PI5P4Ka inh -11, HP1b chromo inh -5% and L3MBTL1 block -10%.
CCc1nc(N2CCN(Cc3ccc4c(c3)OCO4)CC2)c2oc3ccccc3c2n1 was read as BAZ2B block 71µM*, G9a inh inconclusive, JMJD2A Tudor inh inconclusive, PI5P4Ka inh 0, HP1b chromo inh inconclusive and L3MBTL1 block -10%.
`Cc1sc2nc(CSC(C)C(=O)NC3(C#N)CCCCC3)[nH]c(=O)c2c1C` (stereo not given) gave BAZ2B block -11%, G9a inh 45µM*, JMJD2A Tudor inh -3%, PI5P4Ka inh 1, HP1b chromo inh 22% and L3MBTL1 block 2%.
